# Results as given in ChEMBL document CHEMBL3433997, “St. Jude Leishmania screening dataset” (2016).
# Molecular target: Solute carrier family 2, facilitated glucose transporter member 1 (Homo sapiens) (UniProt P11166)
# Test: ST_JUDE_LEISH: Cytotoxicity at 2uM final concentration against transgenic Leishmania Mexicana promastigotes LmGLUT1 that are glucose transport deficient and complemented with the human glucose transporter GLUT1. Activity is measured by DNA content using SYBR green in vitro
# Assay type: functional
# Solute carrier family 2, facilitated glucose transporter member 1 (Homo sapiens), sequence (P11166 whole entry): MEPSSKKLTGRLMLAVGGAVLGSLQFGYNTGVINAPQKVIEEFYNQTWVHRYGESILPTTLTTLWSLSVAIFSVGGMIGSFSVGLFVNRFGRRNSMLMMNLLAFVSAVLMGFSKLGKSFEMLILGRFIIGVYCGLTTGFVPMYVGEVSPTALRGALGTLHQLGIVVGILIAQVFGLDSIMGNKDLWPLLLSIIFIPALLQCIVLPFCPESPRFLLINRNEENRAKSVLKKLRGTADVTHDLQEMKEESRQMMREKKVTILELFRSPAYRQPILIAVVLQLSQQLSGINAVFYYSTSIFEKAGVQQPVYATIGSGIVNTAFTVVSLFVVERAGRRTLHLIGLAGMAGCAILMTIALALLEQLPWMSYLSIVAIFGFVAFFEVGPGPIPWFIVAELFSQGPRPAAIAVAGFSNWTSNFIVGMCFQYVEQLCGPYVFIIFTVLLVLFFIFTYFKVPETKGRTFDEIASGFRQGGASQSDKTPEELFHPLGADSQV
row,SMILES,inhibition [%]
1,CC(=O)CSC(C=Cc1ccc(N(C)C)cc1)=Nc1ccccc1,85.4
2,O=C(Nc1cccc(-c2ccc(-c3nc4ccccc4[nH]3)s2)c1)c1ccncc1,1.95
3,Cc1ccc(C(=O)Nc2ccc(Nc3ccnc4cc(-c5ccncc5)ccc34)cc2O)cc1,-0.09
4,COc1ccc(CNCC2CCC(CNCCc3ccccc3)CC2)cc1Cl (stereo unspecified),1.1
5,CCC1(C)N=C(N)N=C(N)N1c1ccccc1 (stereo unspecified),-3.49
6,O=S(=O)(Nc1ccc2nccc(N3CCNCC3)c2c1)c1ccc2oc3ccccc3c2c1,4.08
7,COc1ccccc1Nc1nc(C)cc(NCc2ccc(-n3ccnc3)cc2)n1,8.92
8,OC(CNCc1ccccc1Oc1ccccc1)c1cc(Br)cs1 (stereo unspecified),4.37
9,CN(C)CCCOc1ccc(CCNCc2cccc(Oc3ccc(Cl)cc3)c2)cc1,14
10,CCN(c1ccc(O)c(CN2CCCCC2)c1)c1ccc([N+](=O)[O-])cn1,2.79
11,FC(F)(F)c1cccc2c(NN=Cc3ccccc3)ccnc12,2.7
12,O=C(O)/C=C/c1cccc(F)c1F,1.29
13,CCCCC(=O)N(CCOC)Cc1ccc(-c2ccc(CNCCC)cn2)cc1,7.95
14,COc1ccc(/C=C/C(=O)N2CCc3cc4nccc(N5CCN6CCC[C@H]6C5)c4cc32)cc1,3.43
15,CCNc1cc(C(=O)N[C@@H](Cc2ccccc2Cl)[C@H](O)CNC2CCCCC2)cc(N2CCCCS2(=O)=O)c1,0.03
16,CCCCCCCCc1c(C)nc(C)c(C#N)c1O,5.8
17,O=C(/C=C/c1ccc(Cl)c(Cl)c1)NCCCCCN1CCC(NC(=O)NC2CCCC2)CC1,1.11
18,CNC(=O)c1cnc(Nc2ccc(OCC(O)CN(C)C)cc2)nc1Nc1cccc([N+](=O)[O-])c1 (stereo unspecified),3.44
19,COc1ccccc1NC(=O)CSc1nc2cccnc2n1-c1ccccc1OC,0.89
20,COc1cc(SC)c(Br)cc1-c1nc2ccncc2[nH]1,3.09
21,CS(=O)(=O)NCCCNCc1ccc(-c2ccc(-c3nc4cc(F)ccc4[nH]3)s2)cc1,-2.43
22,COc1cc(CCNc2nc(NCc3ccccc3-c3ccccc3)nc(N3CCC(N)CC3)n2)ccc1O,4.17
23,COc1ccc(NC(=O)N2CCCN(CCCCCNC(=O)/C=C/c3ccc(Cl)cc3)CC2)cc1Cl,2.15
24,O=S(=O)(NCCN1CCCC1)c1ccc(-c2ccc(CNCc3ccccc3)cc2)s1,4.55
25,O=C(Nc1cccnc1)c1cc(-c2cc(Cl)ccc2O)n[nH]1,2.55
26,O=C(NC1CCCCC1)C1CCCN(C(=O)c2ccc(O)c(-c3ccc(Cl)c(Cl)c3)c2)C1 (stereo unspecified),0.15

# Molecular target: Hexose transporter 1 (Plasmodium falciparum) (UniProt O97467)
# Test: ST_JUDE_LEISH: Cytotoxicity at 2uM final concentration against transgenic Leishmania Mexicana promastigotes LmPfHT that are glucose transport deficient and complemented with the Plasmodium falciparum hexose transporter. Activity is measured by DNA content using SYBR green in vitro
# Assay type: functional
row,SMILES,inhibition [%]
1,CCN(CC)c1ccc(C(c2ccc(N(CC)CC)cc2)c2cccc([N+](=O)[O-])c2)cc1,13.8
2,COC(=O)c1cc2cccc(NC[C@@H](C)NC[C@H](O)c3cccc(Cl)c3)c2[nH]1,1.58
3,COc1ccc2nc3cc(Cl)ccc3c(Nc3ccc(Sc4ccc(Nc5c6ccc(Cl)cc6nc6ccc(OC)cc56)cc4)cc3)c2c1,4.48
4,COCC(=O)N(Cc1ccccc1-c1cccc(CNCc2ccc3c(c2)OCO3)c1)C1CCN(Cc2ccccc2)CC1,1.22
5,O=C(Nc1cc(F)cc(F)c1)N1CCOC(CCN2CCC3(CCc4ccccc43)CC2)(c2ccc(Cl)c(Cl)c2)C1 (stereo unspecified),3.01
6,COc1ccc2ncc(Cl)c(CCN3CCC(NCc4ccc5c(n4)NC(=O)CS5)CC3)c2c1,11
7,CC(C)[C@H](NC(=O)c1c(CN2CCC(N3CCCCC3)CC2)c(-c2ccccc2)nc2cc(O)ccc12)c1ccccc1,1.22
8,CON(CCCN(C)C)C(=N)N,2.02
9,COc1cccc2cc(C(=O)N[C@@H](CC(C)C)C(=O)N[C@H](/C=N/NC(=O)c3ccccc3)Cc3c[nH]cn3)oc12,0.99
10,OC(CN1c2ccccc2Sc2ccccc21)CN(C1CCCCC1)C1CCCCC1 (stereo unspecified),6.38
11,CC(C)(C)c1ccc(CNC(=O)c2ccc(-c3nc4cc(C(C)(C)C)ccc4[nH]3)cc2)cc1,4.23
12,CSCCCN1CCC(O)(c2ccc3oc(C(=O)Nc4ccc5sc(C)nc5c4)cc3c2)CC1,24.5
13,Brc1ccc(Nc2ccnc3cc(-c4nccs4)ccc23)cc1Oc1ccnc2cc(-c3nccs3)ccc12,2.1
14,Cc1c(NC(=O)COc2ccc(Cl)cc2C(=O)c2cc(F)cc(C(F)(F)F)c2)ccc2ncsc12,9.17
15,CC(=O)CSC(C=Cc1ccc(N(C)C)cc1)=Nc1ccccc1,83.3
16,O=C(Nc1cccc(-c2ccc(-c3nc4ccccc4[nH]3)s2)c1)c1ccncc1,9.91
17,Cc1ccc(C(=O)Nc2ccc(Nc3ccnc4cc(-c5ccncc5)ccc34)cc2O)cc1,-0.05
18,COc1ccc(CNCC2CCC(CNCCc3ccccc3)CC2)cc1Cl (stereo unspecified),2.42
19,CCC1(C)N=C(N)N=C(N)N1c1ccccc1 (stereo unspecified),0
20,O=S(=O)(Nc1ccc2nccc(N3CCNCC3)c2c1)c1ccc2oc3ccccc3c2c1,6.5

row,SMILES,inhibition [%]
1,COc1ccccc1Nc1nc(C)cc(NCc2ccc(-n3ccnc3)cc2)n1,7.52
2,OC(CNCc1ccccc1Oc1ccccc1)c1cc(Br)cs1 (stereo unspecified),3.03
3,CN(C)CCCOc1ccc(CCNCc2cccc(Oc3ccc(Cl)cc3)c2)cc1,16.4
4,CCN(c1ccc(O)c(CN2CCCCC2)c1)c1ccc([N+](=O)[O-])cn1,1.08
5,FC(F)(F)c1cccc2c(NN=Cc3ccccc3)ccnc12,2.21
6,O=C(O)/C=C/c1cccc(F)c1F,1.5
7,CCCCC(=O)N(CCOC)Cc1ccc(-c2ccc(CNCCC)cn2)cc1,6.86
8,COc1ccc(/C=C/C(=O)N2CCc3cc4nccc(N5CCN6CCC[C@H]6C5)c4cc32)cc1,4.78
9,CCNc1cc(C(=O)N[C@@H](Cc2ccccc2Cl)[C@H](O)CNC2CCCCC2)cc(N2CCCCS2(=O)=O)c1,0.45
10,CCCCCCCCc1c(C)nc(C)c(C#N)c1O,6.51
11,O=C(/C=C/c1ccc(Cl)c(Cl)c1)NCCCCCN1CCC(NC(=O)NC2CCCC2)CC1,1.93
12,CNC(=O)c1cnc(Nc2ccc(OCC(O)CN(C)C)cc2)nc1Nc1cccc([N+](=O)[O-])c1 (stereo unspecified),3.59
13,COc1ccccc1NC(=O)CSc1nc2cccnc2n1-c1ccccc1OC,2.24
14,COc1cc(SC)c(Br)cc1-c1nc2ccncc2[nH]1,2.12
15,CS(=O)(=O)NCCCNCc1ccc(-c2ccc(-c3nc4cc(F)ccc4[nH]3)s2)cc1,-1.55
16,COc1cc(CCNc2nc(NCc3ccccc3-c3ccccc3)nc(N3CCC(N)CC3)n2)ccc1O,0.92
17,COc1ccc(NC(=O)N2CCCN(CCCCCNC(=O)/C=C/c3ccc(Cl)cc3)CC2)cc1Cl,2.96
18,O=S(=O)(NCCN1CCCC1)c1ccc(-c2ccc(CNCc3ccccc3)cc2)s1,3.35
19,O=C(Nc1cccnc1)c1cc(-c2cc(Cl)ccc2O)n[nH]1,2.47
20,O=C(NC1CCCCC1)C1CCCN(C(=O)c2ccc(O)c(-c3ccc(Cl)c(Cl)c3)c2)C1 (stereo unspecified),1.83
